From ChEMBL document CHEMBL1961873, “Compounds: GSK PKIS; Assays: Nanosyn kinase panel” (2012) come the findings set out here.

Molecules are shown by their SMILES.
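Note: mean inhibition of PRAK measured in the GSK PKIS screen.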

This assay has as its target T1, MAP kinase-activated protein kinase 5 (Homo sapiens) (UniProt Q8IW41).
T1 sequence (whole entry): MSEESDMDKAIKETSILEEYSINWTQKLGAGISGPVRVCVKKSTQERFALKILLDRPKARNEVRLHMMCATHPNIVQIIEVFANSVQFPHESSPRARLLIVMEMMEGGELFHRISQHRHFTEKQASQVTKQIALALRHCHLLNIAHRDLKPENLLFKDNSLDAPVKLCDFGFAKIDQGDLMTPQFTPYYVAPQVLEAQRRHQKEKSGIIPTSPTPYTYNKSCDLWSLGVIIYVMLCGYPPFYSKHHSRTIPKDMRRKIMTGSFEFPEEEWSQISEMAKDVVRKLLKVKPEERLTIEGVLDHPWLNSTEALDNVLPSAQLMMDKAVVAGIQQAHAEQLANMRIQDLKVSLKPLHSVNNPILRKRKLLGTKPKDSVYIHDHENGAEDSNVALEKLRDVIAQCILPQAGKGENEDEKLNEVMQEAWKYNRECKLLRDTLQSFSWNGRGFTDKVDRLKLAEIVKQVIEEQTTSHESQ
The note with it: at 1 µM.
What is called inhibition is the change of the read-out against control, counted positive when it falls. Turning to `COc1ccc2ncn(-c3cc(O[C@H](C)c4ccccc4Cl)c(C(N)=O)s3)c2c1`, the inhibition is 1.26%. As to `C#Cc1cccc(Nc2ncnc3ccc(OCCCCNCCS(C)(=O)=O)cc23)c1`, the inhibition turned out to be 2.73%. With `NS(=O)(=O)c1ccc(Nc2cc(-c3ccc(O)c(F)c3)n[nH]2)cc1` the figure was -1.22%; with `C[C@@H](Oc1cc(-n2cnc3ccc(OCC4CCN(C)CC4)cc32)sc1C(N)=O)c1ccccc1Cl`, 2.11%.

In the case of `Fc1ccc(-c2ncn(CCCN3CCOCC3)c2-c2ccncc2)cc1`, the inhibition is -1.42%. In the case of `NS(=O)(=O)c1ccc(N/N=C2\C(=O)Nc3ccc(C(=O)NCCCn4ccnc4)cc32)cc1` it was 4.54%. With `COc1ccc2cc(-c3c(-c4ccncc4)nc(-c4ccc(S(C)(=O)=O)cc4C)n3C)ccc2c1` the figure was 2.64%; with `Clc1ccc(CNc2nccc(-c3cnn4ncccc34)n2)cc1`, 0.03%. With `COC(=O)Nc1nc2ccc(Sc3ccc(NC(=O)Nc4cc(C(F)(F)F)ccc4F)cc3)cc2[nH]1` the figure was -0.97%; with `Fc1ccc(-c2ncn(C3CCNCC3)c2-c2ccnc(Oc3ccc4c(c3)OCO4)n2)cc1`, 2.05%; with `Cc1ccc(C(=O)NC(C)C)cc1-c1ccc(C(=O)NCC2CC2)cc1`, -1.11%. For the compound `CCS(=O)(=O)c1ccc(OC)c(Nc2ncc(-c3ccccc3Cl)o2)c1`, the inhibition is -0.58%. With `NC(=O)c1cc(-c2ccncc2)cc(-c2ccccc2)c1N` the figure was 2.24%; with `c1ccc(-c2n[nH]cc2-c2ccnc(-c3ccc(OCCN4CCOCC4)cc3)c2)nc1`, -0.78%. With `Cc1ccc(C(=O)NC2CCC2)cc1-c1ccc(C(=O)NCC2CC2)cc1` the figure was -0.21%. In the case of `CN(c1ccc(NC(=O)Nc2c(Cl)cccc2Cl)cc1)c1ccnc(Nc2cccc(CS(C)(=O)=O)c2)n1` it was 1.46%.
